PubChem BioAssay AID686971 (National Center for Advancing Translational Sciences (NCATS), 2013)
About 7,500 (2.1%) of roughly 360,000 compounds were called active. Where a call stands in place of a potency, no number is given. Not shown: some 8% with an inconclusive outcome. Calls follow the shape of the dose curve; as a rule, active = well fitted cell-killing curve with a large enough effect; inconclusive = small, poorly fitted or top-dose-only effect, or effect the other way, or another doubt; inactive = no such curve, though single readings can be large or run the other way. Many of the other results were omitted from the sample, so actives are more common in it than they were.

Assay: qHTS for induction of synthetic lethality in tumor cells producing 2HG: qHTS for the HT-1080-IDH1KD cell line
Details: HT-1080 IDH1 knockdown viability, ATP luminescence, 48 h; series mostly up to 46.1 µM
How it was run: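 In this qHTS, HT-1080 cells depleted of IDH1 are exposed for 48 h at 37 °C to compound titrations. Toxicity is scored from CellTiter-Glo luminescence, with DMSO as full viability and medium alone as none.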
Potency is read from the fitted curve at half-maximal effect.

Row | Compound | Potency
1 | O=C1NC(Cc2ccccc2)c2nc3ccc(Br)cc3c(=O)n2-c2cc3ccccc3cc21 (centres undefined) | inactive
2 | Cc1cn([C@H]2C[C@H](O)[C@@H](/C=C/C(=O)NCCCc3ccccc3)O2)c(=O)[nH]c1=O | inactive
3 | COC(=O)C1C(=O)NCC1c1ccc(C)cc1 (centres undefined) | inactive
4 | CCCC(=O)Nc1nc2ccc(NC(=O)c3c(F)c(F)c(OC)c(F)c3F)cc2s1 | 0.651 µM (active)
5 | COc1cc(C)c(CN2CCN(C(=O)CCC(=O)c3ccc(C)s3)CC2)cc1OC | inactive
6 | CC1CN(C(=O)c2ccc([N+](=O)[O-])s2)CC(C)O1 (centres undefined) | inactive
7 | COc1c(C)cc(C(O)c2ncc(-c3cccc(C(F)(F)F)c3)[nH]2)cc1C (centres undefined) | inactive
8 | CCOC(=O)C1CCCN(C(=O)c2cc(-c3cccs3)oc2C)CC1 (centres undefined) | inactive
9 | O=C(O)C(=Cc1ccc([N+](=O)[O-])cc1)CCc1ccccc1 | inactive
10 | Cc1ccc(F)c(S(=O)(=O)NC(=O)C2(C)CCN2C(=O)c2ccco2)c1 (centres undefined) | inactive
11 | CCCNC(=O)C1(C)CCN(Cc2ccc(Cl)c(Cl)c2)C1 (centres undefined) | inactive
12 | Cc1cc(OCc2ccc(C(=O)Nc3ccc(C(=O)O)cc3)o2)ccc1Cl | 23.1 µM (active)
13 | Cc1ccc(Cn2c(C)c(C(=O)NCc3ccccc3C(F)(F)F)sc2=O)cc1 | inactive
14 | O=Cc1cn(CCOc2ccc(F)cc2)c2ccccc12 | inactive
15 | CC1(C(=O)O)CCN1C(=O)/C=C/c1ccccc1 (centres undefined) | inactive
16 | COc1ccc(-c2nnc(SC(C)C(=O)NC3CC3)o2)cc1 (centres undefined) | inactive
17 | Cc1cc(Cl)ccc1C(=O)C1CCCN(C(=O)c2ccc3c(c2)OCO3)C1 (centres undefined) | inactive
18 | COc1ccc(-c2cc3c(c4c2ccn4C)C2CCC3C2)cn1 (centres undefined) | inactive
19 | Cc1nnc(SC(C)C(=O)c2c[nH]c3ccccc23)n1C1CC1 (centres undefined) | inactive
20 | O=C(N/N=C/c1cccc(O)c1)c1cc2c(ccc3ccccc32)o1 | inactive
21 | C=CCOc1ccccc1/C=N/NC(=O)Cc1ccccc1 | inactive
22 | O=C(OCc1cn([C@H]2C[C@H](c3ccccc3)N(C(=O)c3cccs3)C[C@@H]2O)nn1)c1ccccc1 | inactive
23 | Cc1ccn2c(-c3csc(Nc4ccc(C(=O)O)cc4)n3)c(C)nc2c1 | inactive
24 | C[C@@H]1CN([C@@H](C)CO)C(=O)c2c(c3ccccc3n2C)-c2ccccc2CO[C@H]1CN(C)C(=O)C1CC1 | inactive
25 | CC(=O)NN1C(=O)c2ccccc2NC1c1ccccc1 (centres undefined) | inactive

Row | Compound | Potency
26 | CC(OC(=O)c1cccnc1Cl)C(=O)NC1CCCCC1 (centres undefined) | inactive
27 | Cc1cc(Nc2ccc(C)c(C)c2)n2ncnc2n1 | inactive
28 | COC(=O)[C@]12CCCCC=C1N(CCC1=CCCCC1)C(=O)[C@H](CC(=O)N1CCSCC1)C2 | inactive
29 | COc1cc(C=NNC(=O)c2cccnc2)ccc1OC(=O)c1ccccc1F | inactive
30 | CC(OC(=O)c1ccc(NC(=O)CC#N)cc1)C(=O)Nc1ccc(S(=O)(=O)N2CCCC2)cc1 (centres undefined) | inactive
31 | Cn1c(Cc2cccc3ccccc23)nnc1SCC(=O)N1CCN(c2cccc(Cl)c2)CC1 | 20.6 µM (active)
32 | CN(C)c1ccc(Nc2c3c4c(cccc4n(C)c2=O)C(=O)c2ccccc2-3)cc1 | 4.61 µM (active)
33 | C[N+](C)(C)CCNC(=O)c1c[nH]c2ccccc12 | inactive
34 | COCCNC(=O)C1CCCN(Cc2ccccc2Cl)CC1 (centres undefined) | inactive
35 | O=C(NCc1ccc2c(c1)OCO2)c1cc(F)c(F)cc1Cl | inactive
36 | O=C1NC[C@H](CCCCN2C[C@H](Cc3ccc(O)cc3)N(CCc3ccccc3)C(=O)C2=O)N(CCc2ccccc2)C1=O | inactive
37 | Cc1ccc(-c2nc3c(Cl)cc(C(F)(F)F)cn3c2Cc2cccc(Cl)c2)cc1 | inactive
38 | COc1ccc(/C=N/NC(=O)C2CC2)c(OC)c1OC | inactive
39 | CCCCCn1c(SCCC(C)C)nc2c1c(=O)[nH]c(=O)n2C | 20.6 µM (active)
40 | COC(=O)c1ccc2nc(C3CCCCC3)c(Cc3cccc(F)c3)n2c1 | inactive
41 | CC1=NNC(=O)C1CCC(=O)N/N=C(\C)c1ccc(Cl)cc1 (centres undefined) | inactive
42 | O=C(Cc1ccc(-c2ccccc2)cc1)NC(c1ccccc1)c1ccccc1 | inactive
43 | O=C(CCCN1CCc2[nH]c3ccc(F)cc3c2C1)c1ccc(F)cc1 | 20.6 µM (active)
44 | NC1=CC(=O)C(=O)c2cccnc21 | 11.6 µM (active)
45 | CCc1nc2ccc(C(=O)Nc3ccc(OC)c(OC)c3)cn2c1N(C)C(=O)c1cccc(OC)c1 | inactive
46 | COc1ccc(-c2nc3ccccc3c(=O)n2CCc2ccc(O)cc2)cc1 | inactive
47 | Nc1c(-c2ccccc2)nnn1Cc1ccccc1 | inactive
48 | C[C@@H]1CN([C@@H](C)CO)C(=O)CCCn2nncc2CO[C@H]1CN(C)Cc1ccc(C(F)(F)F)cc1 | inactive
49 | C=CCn1c(Cn2nnc3ccccc32)nnc1SCC(=O)N/N=C/c1cc(Br)cc(OC)c1O | inactive
50 | O=C(Nc1ccc2c(c1)OCCO2)C1c2ccccc2OCC(=O)N1Cc1ccccn1 (centres undefined) | inactive

Row | Compound | Potency
51 | CC(=O)NC1=NN(C(C)=O)C(C)(c2ccc(Cl)s2)S1 (centres undefined) | 2.31 µM (active)
52 | COc1ccc(CC(=O)N/N=C/c2cc([N+](=O)[O-])cc(Br)c2O)cc1 | inactive
53 | CC[C@@H]1Cc2cc(O)ccc2C2=C1c1ccc(O)cc1C[C@H]2CC | 14.6 µM (active)
54 | CCOC(=O)[C@]12CCCC=C1N(Cc1ccc3c(c1)OCO3)C(=O)[C@H](CC(=O)N1CCN(C(=O)c3ccco3)CC1)C2 | inactive
55 | COc1ccc(C(C[N+](=O)[O-])n2nc(C)cc2C)cc1 (centres undefined) | 14.6 µM (active)
56 | Cc1cccc(N(Cc2ccccc2)C(=O)c2ccccc2F)c1 | inactive
57 | COc1ccc(C(C(=O)Nc2c(C)cccc2C)N2CCN(c3ccc(C)cc3)CC2)cc1 (centres undefined) | inactive
58 | COC(=O)c1ccc(NCC(=O)c2ccccc2)cc1 | inactive
59 | N#Cc1c(NC(=O)CCCl)sc2c1CCCCC2 | 23.1 µM (active)
60 | O=C1c2ccccc2-c2ccccc2NC1O (centres undefined) | inactive
61 | CC(C)(C)C1CCC(=O)N2CCC[C@]2(c2ccccc2)C1 (some centres undefined) | inactive
62 | COc1ccc(C(=O)N2CCCCC2c2cc(C(=O)Nc3ccccc3)no2)cc1 (centres undefined) | inactive
63 | COc1ccc(-c2c(C#Cc3ccccc3)c3ccccc3n2C)cc1 | inactive
64 | COc1ccc(C(C)C)cc1-c1ccc2nncn2c1 | inactive
65 | Cc1occc1C(=O)NNC(=S)NCC(C)C | inactive
66 | O=C1OCCC1=COCCCCOC=C1CCOC1=O | inactive
67 | Clc1ccc2nc(-c3ccccc3)nc(C(Cl)Cl)c2c1 | 7.31 µM (active)
68 | CCC1NC(=O)c2cccnc2-n2c1nc1ccc(C)cc1c2=O (centres undefined) | inactive
69 | CC(=O)Nc1ccc(SCC(=O)NC(=O)c2ccc(Cl)cc2)cc1 | inactive
70 | COc1ccc(C(CNC(=O)CSc2ccccc2)N2CCOCC2)cc1 (centres undefined) | inactive
71 | CC1(C(=O)NCc2ccccc2)CN(S(C)(=O)=O)CC(=O)N1CC(F)(F)F (centres undefined) | inactive
72 | CC[C@H]1CN2CCc3cc(OC)c(OC)cc3[C@@H]2C[C@@H]1C[C@H]1NCCc2cc(OC)c(OC)cc21 | 0.13 µM (active)
73 | Cc1ccc(NC(=S)N(CCCN2CCC(C)CC2)Cc2ccco2)cc1 | inactive
74 | Cc1noc(C)c1S(=O)(=O)N(C)C[C@H]1OCCCC[C@@H](C)Oc2ccc(NC(=O)CCCN(C)C)cc2C(=O)N([C@H](C)CO)C[C@@H]1C | inactive
75 | O=C(O)CC1=C(Nc2ccccc2)C(=O)N(c2ccccc2)C1c1ccc(Cl)cc1 (centres undefined) | inactive

Row | Compound | Potency
76 | COc1ccc(CCn2c3c(c(=O)[nH]c2=S)CN(C(C)C)CN3)cc1OC | inactive
77 | COc1cccc(C(NC(C)=O)c2nc(-c3ccccc3OC)cs2)c1 (centres undefined) | inactive
78 | O=C(Nc1cc(F)ccc1F)c1ccc2c(=O)n3c(nc2c1)CCC3 | inactive
79 | O=C(C(=O)N1CCC(c2ccccc2)CC1)c1ccccc1 | inactive
80 | NC(c1ccccc1)c1csc(NC(=O)Nc2cccc(C(F)(F)F)c2)n1 (centres undefined) | inactive
81 | Cc1ccc(C)c(NC(=S)NNC(=O)c2csc(C)c2)c1 | inactive
82 | Cc1nc(/N=C(\N)NC(=O)NC2CCCCC2)nc2ccccc12 | 14.6 µM (active)
83 | COc1cccc(-c2ccc3c(c2)N(Cc2ccccc2OC)C(=O)C(C)S3)c1 (centres undefined) | inactive
84 | Cc1cccc(C(=O)NC2CCN(CC(=O)Nc3cccc(Cl)c3)CC2)c1 | inactive
85 | CCc1ccccc1NC(=O)CN1CCN(C(=O)c2cc(C3CC3)nn2-c2ccccc2)CC1 | inactive
86 | CC(C)(C)c1cc(C(=O)NN)n(Cc2ccc(Cl)cc2Cl)n1 | 14.6 µM (active)
87 | CCC(=O)N1Cc2cc(C(=O)NCc3cccc(F)c3)nc(-c3cccc(C4=CCCC4)c3)c2[C@H]1CCO | inactive
88 | CCOCCC(=O)Nc1ccc2c(c1)c(=O)n(C)n2-c1ccc2ccccc2c1 | 1.46 µM (active)
89 | C/C(=N\NC(=O)Cc1ccc(Cl)cc1)c1ccccn1 | 2.51 µM (active)
90 | CCCCn1nnnc1C(c1cc2ccccc2o1)N(C)Cc1ccc(Cl)c(Cl)c1 (centres undefined) | inactive
91 | O=C(NCc1cccnc1)c1cc(C2CCCN(C(=O)CCCc3ccccc3)C2)on1 (centres undefined) | inactive
92 | OC[C@@H]1CN(Cc2cccs2)C[C@H](n2cnc3c(NC4CCCC4)ncnc32)O1 | inactive
93 | CC1(C(=O)NS(=O)(=O)c2ccc(Cl)cc2)CCN1C(=O)CC1CCCC1 (centres undefined) | inactive
94 | CC(C)Nc1ncnc2c1ncn2[C@H]1CN(Cc2ccncc2)C[C@@H](CO)O1 | inactive
95 | CCNC(=O)c1cc2c(c(-c3cccc(-c4cncnc4)c3)n1)[C@H](CCO)N(C(C)=O)C2 | inactive
96 | Cc1ccc(C=O)c([B-](F)(F)F)c1 | inactive
97 | CC(C)n1cnc2c(Nc3cccc(Cl)c3)nc(N(CCO)CCCO)nc21 | 14.6 µM (active)
98 | Cc1cccc(-c2cnc(C(O)c3ccc4ccccc4c3)[nH]2)c1 (centres undefined) | inactive
99 | O=C(CCC(=O)OCc1ccc(Cl)cc1)Nc1ccccc1 | inactive
